Test results as given in the supplement of paper PMC7156485.
± gives the standard deviation of the averaged measurements.

Tests used:
Settings in all cases: concentration: 10 µM; 24 h
[1] = system: HCC1569; assay: cell number relative to DMSO (% of DMSO); higher = more cells (less growth inhibition / toxicity)
Outline: (§1)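 HCC1569 and TDF cells (800 per well, 384-well plates, RPMI with 10% FBS) were treated with compounds at 10 µM for 24 h at 37 °C, in triplicate. Cells were fixed in 3.7% formaldehyde and stained with a rabbit anti-H1.0 antibody, an AlexaFluor 647 secondary and DAPI; six fields per well were imaged at ×10. H1.0 nuclear intensity or cell number is expressed as percent of the plate DMSO control, taking the median of replicates. HCC1569 values were smoothed for positional effects.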

[2] = system: TDF; assay: as above
Outline: as §1

[3] = system: TDF; assay: H1.0 immunofluorescence intensity relative to DMSO (% of DMSO); higher = stronger H1.0 induction, active = 120 or more
Outline: as §1

[4] = system: HCC1569; assay: H1.0 immunofluorescence intensity relative to DMSO (% of DMSO); higher = stronger H1.0 induction, active = 140 or more
Outline: as §1
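Wherever H1.0 immunofluorescence intensity relative to DMSO is given: TDF is a line of transformed human dermal fibroblasts of mesenchymal origin.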
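Wherever cell number relative to DMSO is given: TDF denotes transformed human dermal fibroblasts of mesenchymal origin.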

In the case of `COC(=O)c1cc(OC)c2c(c1-c1c(CO)cc(OC)c3c1OCO3)OCO2`, the cell number [1] is reported as 104, the cell number [2] is reported as 99.8 and the H1.0 immunofluorescence intensity [3] is reported as 98.6 (inactive). For the same compound, the H1.0 immunofluorescence intensity [4] was 109 (inactive).

In the case of `O=c1c(O)c(-c2cc(O)c(O)c(O)c2)oc2cc(O)cc(O)c12` [Myricetin], the cell number [1] is reported as 102 ± 3.7, the cell number [2] is reported as 101 ± 3.9 and the H1.0 immunofluorescence intensity [3] is reported as 88.4 (inactive). For the same compound, the H1.0 immunofluorescence intensity [4] was 91.7 (inactive).

In the case of `CC(C)NCC(O)COc1cccc2ccccc12.Cl` [(S)-Propranolol hydrochloride], the cell number [1] is reported as 74.5, the cell number [2] is reported as 95.9 and the H1.0 immunofluorescence intensity [3] is reported as 87.7 (inactive). For the same compound, the H1.0 immunofluorescence intensity [4] was 230 (active).

In the case of `CCCCCC(O)C=CC=CC=CC(O)CC=CCCCC(=O)O` [8(S),15(S)-DIHETE all trans], the cell number [1] is reported as 103, the cell number [2] is reported as 96.5 and the H1.0 immunofluorescence intensity [3] is reported as 92.4 (inactive). The H1.0 immunofluorescence intensity [4] was 101 (inactive).

With `CCCC(CCC)C(=O)[O-].[Na+]` [Valproic acid sodium] the cell number [1] was 108, the cell number [2] was 119 and the H1.0 immunofluorescence intensity [3] was 95 (inactive). For the same compound, the H1.0 immunofluorescence intensity [4] was 99.9 (inactive).

In the case of `Cc1cn2cc(C(=O)N(C)CCO)cc(N[C@@H]3CCOc4cccc(C)c43)c2n1`, the cell number [1] is reported as 97.8, the cell number [2] is reported as 104 and the H1.0 immunofluorescence intensity [3] is reported as 94 (inactive). The H1.0 immunofluorescence intensity [4] was 106 (inactive).

In the case of `CC(NC(=O)C(C#N)=Cc1ccc(O)c(O)c1)c1ccccc1` (centres undefined) [Tyrphostin AG 835], the cell number [1] is reported as 87.3, the cell number [2] is reported as 87.3 and the H1.0 immunofluorescence intensity [3] is reported as 75 (inactive). For the same compound, the H1.0 immunofluorescence intensity [4] was 114 (inactive).

`CCCCCCC=CCCCCCCCCCC(=O)O` [11(E)-Octadecenoic acid] was tested, and the cell number [1] was 101, the cell number [2] was 99.5 and the H1.0 immunofluorescence intensity [3] was 105 (inactive). For the same compound, the H1.0 immunofluorescence intensity [4] was 103 (inactive).

In the case of `CSc1nc(N)c2ncn(C3OC(COP(=O)([O-])OP(=O)([O-])[O-])C(O)C3O)c2n1.[Na+].[Na+].[Na+]` (centres undefined) [2-Methylthioadenosine diphosphate trisodium], the cell number [1] is reported as 99.9, the cell number [2] is reported as 92.9 and the H1.0 immunofluorescence intensity [3] is reported as 99.2 (inactive). For the same compound, the H1.0 immunofluorescence intensity [4] was 89.7 (inactive).

For `O=C1CN(N=Cc2ccc(-c3ccc([N+](=O)[O-])cc3)o2)C(=O)[N-]1.[Na+]` [Dantrolene sodium], the cell number [1] was 100, the cell number [2] was 97 and the H1.0 immunofluorescence intensity [3] was 100 (inactive). The H1.0 immunofluorescence intensity [4] was 102 (inactive).

For `CCC1(O)CC2CN(CCc3c([nH]c4ccccc34)C(C(=O)OC)(c3cc4c(cc3OC)N(C)C3C(O)(C(N)=O)C(O)C5(CC)C=CCN6CCC43C65)C2)C1.O=S(=O)(O)O` (centres undefined) [Vindesine sulfate], the cell number [1] was 55.4, the cell number [2] was 8.86 and the H1.0 immunofluorescence intensity [3] was 155 (active). For the same compound, the H1.0 immunofluorescence intensity [4] was 179 (active).

In the case of `CCCCCC=CCC=CCC=CC=CC(O)CCCC(=O)O` (racemic), the cell number [1] is reported as 101, the cell number [2] is reported as 93 and the H1.0 immunofluorescence intensity [3] is reported as 109 (inactive). The H1.0 immunofluorescence intensity [4] was 102 (inactive).

In the case of `CN1CCN(CCC=C2c3ccccc3Sc3ccc(S(=O)(=O)N(C)C)cc32)CC1.Cl` [Thiothixene hydrochloride], the cell number [1] is reported as 95, the cell number [2] is reported as 107 and the H1.0 immunofluorescence intensity [3] is reported as 98.5 (inactive). For the same compound, the H1.0 immunofluorescence intensity [4] was 96.8 (inactive).

In the case of `O=C1CCc2c(ccc3ccccc23)O1` [1,2-dihydro-3H-benzo[f]chromen-3-one], the cell number [1] is reported as 103, the cell number [2] is reported as 101 and the H1.0 immunofluorescence intensity [3] is reported as 95.1 (inactive). For the same compound, the H1.0 immunofluorescence intensity [4] was 92.7 (inactive).

With `Cc1cc(O)c2c(c1)C(=O)c1cc(O)cc(O)c1C2=O` [Emodin] the cell number [1] was 98.4 ± 1.2, the cell number [2] was 96.8 ± 5.4 and the H1.0 immunofluorescence intensity [3] was 98.6 (inactive). The H1.0 immunofluorescence intensity [4] was 89.8 (inactive).

`COC(=O)C1=C(C#N)NC(C)=C(C(=O)OC(C)C)C1c1cccc([N+](=O)[O-])c1` (centres undefined) was tested, and the cell number [1] was 89.8, the cell number [2] was 97.4 and the H1.0 immunofluorescence intensity [3] was 98.2 (inactive). For the same compound, the H1.0 immunofluorescence intensity [4] was 123 (inactive).

With `CC(C)C1C2CCC(C2)C1N.Cl` (centres undefined) the cell number [1] was 99.9, the cell number [2] was 105 and the H1.0 immunofluorescence intensity [3] was 93 (inactive). The H1.0 immunofluorescence intensity [4] was 90.8 (inactive).

For `CC(=O)OCC(=O)[C@@]1(O)CC[C@H]2[C@@H]3CCC4=CC(=O)CC[C@]4(C)[C@@]3(F)[C@@H](O)C[C@@]21C`, the cell number [1] was 103, the cell number [2] was 103 and the H1.0 immunofluorescence intensity [3] was 80 (inactive). For the same compound, the H1.0 immunofluorescence intensity [4] was 104 (inactive).

`CC(C)OC(=O)C(C)(C)Oc1ccc(C(=O)c2ccc(Cl)cc2)cc1` [Fenofibrate] was tested, and the cell number [1] was 99.6 ± 2.2, the cell number [2] was 106.6 ± 0.69 and the H1.0 immunofluorescence intensity [3] was 95 (inactive). The H1.0 immunofluorescence intensity [4] was 109 (inactive).

`N#CC(=C1Nc2ccccc2S1)c1ccnc(NCCc2cccnc2)n1` [JNK Inhibitor V] was tested, and the cell number [1] was 73.6, the cell number [2] was 87.4 and the H1.0 immunofluorescence intensity [3] was 108 (inactive). The H1.0 immunofluorescence intensity [4] was 123 (inactive).

In the case of `COc1cc2c(Nc3ccc(NC(=O)c4ccccc4)cc3)ncnc2cc1OCCCN1CCOCC1`, the cell number [1] is reported as 49.8, the cell number [2] is reported as 44 and the H1.0 immunofluorescence intensity [3] is reported as 126 (active). The H1.0 immunofluorescence intensity [4] was 151 (active).

`CCC=CCC=CCC=CCCCCCCCC(=O)O` [Linolenic acid] was tested, and the cell number [1] was 104 ± 3.3, the cell number [2] was 98.7 ± 9 and the H1.0 immunofluorescence intensity [3] was 101 (inactive). The H1.0 immunofluorescence intensity [4] was 97.6 (inactive).

In the case of `CCCCCCC(O)CC=CCCCCCCCC(=O)O` (centres undefined) [Ricinoleic acid], the cell number [1] is reported as 98.1, the cell number [2] is reported as 104 and the H1.0 immunofluorescence intensity [3] is reported as 97.7 (inactive). For the same compound, the H1.0 immunofluorescence intensity [4] was 101 (inactive).

With `CCCCCC=CCC(O)C=CC=CC=CC(O)CCCC(=O)O` (centres undefined) [Leukotriene B4] the cell number [1] was 105, the cell number [2] was 98.8 and the H1.0 immunofluorescence intensity [3] was 93.3 (inactive). The H1.0 immunofluorescence intensity [4] was 102 (inactive).

For `CN1C2CCCC1CC(NC(=O)c1nn(C)c3ccccc13)C2` (centres undefined) [Granisetron], the cell number [1] was 93.7, the cell number [2] was 93.9 and the H1.0 immunofluorescence intensity [3] was 104 (inactive). For the same compound, the H1.0 immunofluorescence intensity [4] was 102 (inactive).

In the case of `NC(Cc1ccc(O)c(O)c1)C(=O)O` (centres undefined) [Levodopa], the cell number [1] is reported as 96.9, the cell number [2] is reported as 102 and the H1.0 immunofluorescence intensity [3] is reported as 93.3 (inactive). For the same compound, the H1.0 immunofluorescence intensity [4] was 96.9 (inactive).
